Shown are actives, neighbours in structure and some others; about 5.2% of the full set was active somewhere.
esBAF inh = inhibitors of esBAF chromatin remodeling in mouse ES cells. 2% of 350,000 active. reporter increase, % at 12.5 µM. Bmi1-luciferase knock-in reporter, 24 h; 100% = twice the neutral-well signal; in the data active = activation above about 40%; inconclusive = no clear call, values can overlap the other calls;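 also: a rise in the Bmi1 reporter signal indicates esBAF inhibition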
Vif inh = blocks HIV Vif function; HEK293T cells, Vif self-association by quenched fluorescence, imaging, 24 h; inhibition, % at 7.49 µM; 0.35% of 340,000 active; AID 602346; in the data active = inhibition above about 50%, passing the limit was not always enough; inconclusive = no clear call, values can overlap the other calls; inactive = below about 31%
SKN-1 inh = inhibitors of C. elegans SKN-1; AID 624304; inhibition, % at 21.8 µM; C. elegans VP596 Pgst-4::GFP/RFP ratio, acrylamide-induced, 24 h; 0.49% of 360,000 active;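 active = interference check ratio from 0.5 to 1.5 plus GFP to RFP signal ratio inhibition reaching or exceeding a fixed threshold, cut at about 30% in these data, passing the limit was not always enough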
NadD block = inhibitors of Staphylococcus aureus NadD; purified NadD enzyme, colorimetric absorbance read-out; inhibition, % at 20 µM; 0.78% of 360,000 active; AID 602399; in the data active = inhibition above about 26%
NR3A LBD binder = modulates the human NR3A ligand-binding domain; NR3A LBD differential scanning fluorimetry, Tm shift; 0% = protein alone, 100% = glycine-bound protein; AID 1259313; 2.5% of 340,000 active; Tm shift relative to glycine control, % at 25 µM;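 active = melting temperature shift of at least 10% of the positive control shift, at one fixed dose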
SMARCA2 activ = SMARCA2 function activation, primary screen; 1% of 370,000 active; MG213 cells, MMTV-luciferase reporter, dexamethasone, overnight; activation, % at 9.1 µM; in the data active = activation above about 7.8%
Numbers stand for hits; . = inactive; ? = inconclusive; / = not tested or not shown.

SMILES	esBAF inh	Vif inh	SKN-1 inh	NadD block	NR3A LBD binder	SMARCA2 activ
C=CCS/C(=N\n1cnc2ccccc2c1=O)N(CC)CC	/	.	.	.	.	.
CN(/N=C/c1ccc(O)cc1O)c1nc(-c2ccccc2)cc(-c2ccccc2)n1	/	.	.	33	22	.
CCOc1ccccc1-c1nc(-c2ccc(NC(=O)c3ccc(Br)o3)cc2)no1	/	/	/	/	16.0	.
C[C@H](CO)N1C[C@H](C)[C@H](CN(C)C(=O)Nc2ccccc2)Oc2ncc(C#Cc3ccc(C(F)(F)F)cc3)cc2C1=O	.	/	/	/	/	/
COc1ccc(NCc2nnc(SCC(=O)Nc3nc(-c4ccccc4)cs3)n2-c2ccccc2)cc1	/	.	.	.	12	.
O=C(O)c1ccc(/C=N/Nc2cccc(C(F)(F)F)c2)cc1	87.7	.	.	.	.	.
COc1ccc(/C=N/NC(=O)c2cccc(NC(=O)c3ccc(Cl)cc3)c2)c(OC)c1	/	.	.	.	11	.
COc1ccc(NC(=O)C2CC(=O)N/C(=N/N=C/c3ccccc3)S2)cc1 (stereo not given)	/	.	.	.	.	.
O=C(Nc1ccccc1)c1cc(-c2ccccc2Cl)no1	56	.	.	.	.	.
CC(=O)N1C[C@H]2[C@@H](c3ccccc31)[C@@H](CO)N2C(=O)Nc1ccc(F)cc1	.	/	/	/	/	/
Cc1snc(S(=O)(=O)/C(C#N)=N/Nc2cccc(C(F)(F)F)c2)c1C#N	.	.	.	.	24.4	/
CN(/C(=N\S(=O)(=O)c1ccccc1)C(F)(F)F)c1ccccc1	.	64	.	.	.	.
Cc1c(C(=O)N2CCN(S(=O)(=O)c3ccccc3F)CC2)oc2c(Cl)cccc12	.	.	45	.	.	.
COc1ccc(NC(=O)N[C@H]2CC[C@@H](CCNS(=O)(=O)c3ccccc3F)O[C@@H]2CO)cc1	.	/	/	/	/	/
CC(c1ccco1)N(C(=O)Nc1ccc(Cl)cc1)c1ccccn1 (stereo not given)	.	.	.	.	10	.
Cc1cccc(-c2nnc(NC(=O)c3ccco3)s2)c1	59.4	.	.	.	23.7	.
CN(C)c1ccc(N=Cc2nc(-c3ccccc3)oc2O)cc1	/	.	.	.	.	.
CN1CCN(C(=O)C[C@@H]2CC[C@H]3[C@H](COc4ccc(NC(=O)c5ccc(F)c(F)c5)cc4C(=O)N3C)O2)CC1	.	/	/	/	/	/
Cc1ccc(OCC(=O)c2cc(C)n(C3CC3)c2C)c([N+](=O)[O-])n1	/	.	.	.	.	.
CC(C)CC(=O)N1CCN(c2ccc(NC(=O)c3ccco3)cc2)CC1	.	.	.	.	13	.
C[C@H]1CN([C@@H](C)CO)S(=O)(=O)c2ccc(C#CCC3CCCC3)cc2O[C@@H]1CN(C)Cc1ccc(C(=O)O)cc1	.	/	/	/	/	/
COc1ccc(-c2[nH]c(-c3ccc(C(=O)O)cc3)nc2-c2ccccc2)cc1	.	.	.	.	.	.
Brc1ccccc1/C=N/Nc1ccccn1	/	.	.	.	.	.
C=CCS/C(=N\n1cnc2ccccc2c1=O)N1CCCCC1	53	.	.	.	.	.
O=C(CSc1nnc(SCc2cccc3ccccc23)s1)Nc1ccc(C(=O)O)cc1	.	.	.	.	.	.
SMILES	esBAF inh	Vif inh	SKN-1 inh	NadD block	NR3A LBD binder	SMARCA2 activ
COc1ccc(Nc2cc(Nc3ccc(OC)cc3)ncn2)cc1	.	.	.	.	16.1	.
CO[C@H]1CN(C)C(=O)c2ccc(NC(=O)C3CC3)cc2OC[C@@H](C)N(C(=O)NC(C)C)C[C@H]1C	.	/	/	/	/	/
COc1ccc(C(=O)Nc2c(Cl)cc(Cl)cc2C(=O)N2CCOCC2)cc1	/	65	.	.	.	.
CCN(CC)c1ccc2cc(-c3nnc(-c4ccccc4)o3)c(=O)oc2c1	46	179	.	.	32	.
O=C(C[C@H]1C=C[C@@H](NC(=O)C2CCC2)[C@@H](CO)O1)Nc1nccs1	.	/	/	/	/	/
Cc1cccc(C)c1-n1nnnc1SCc1nc(N)nc(N(C)C)n1	.	128.7	.	.	/	.
O=C(O)c1ccc(N/N=C/c2ccc(-c3ccccc3)cc2)cc1	/	.	.	.	.	.
CO[C@H]1CN(C)C(=O)c2ccc(NS(C)(=O)=O)cc2OC[C@H](C)N(C(=O)c2ccc3c(c2)OCO3)C[C@@H]1C	.	/	/	/	/	/
NC(=O)N/N=C/c1cn(-c2ccccc2)nc1-c1cccs1	/	.	.	.	.	.
